{
  "source": "PubChem BioAssay (EPA / NIEHS)",
  "note": "Active and inactive are the calls of the source. The calls were made as follows: active = hit-call score of the fitted dose curve at least 0.9, where 1 is the maximum; inactive = score below 0.9.",
  "data": [
    {"read-out": "Plasminogen activator inhibitor-1 (PAI1), SERPINE1 (gene 5054)", "assay": "BSK_BE3C_PAI1: BioMAP Diversity Plus: BE3C Assay for Plasminogen activator inhibitor-1 (PAI1) Biomarker Activity (AID 2283037)", "settings": "primary human bronchial epithelial cells; actives raise or lower the signal", "summary_of_the_method": "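ELISA read-out of PAI-1 from human bronchial epithelial primary cells, 24 h post-dosing; bidirectional curve fit vs DMSO baseline, gain or loss of signal scored.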", "values": [
      {"smiles": "Cc1c(COC(=O)[C@@H]2[C@H](/C=C(\\Cl)C(F)(F)F)C2(C)C)cccc1-c1ccccc1", "outcome": "inactive"},
      {"smiles": "O=c1n(Cl)c(=O)n(Cl)c(=O)n1Cl", "outcome": "inactive"},
      {"smiles": "CC1(C)CCC(=Cc2ccc(Cl)cc2)C1(O)Cn1cncn1", "note": "(stereo unspecified)", "outcome": "inactive"},
      {"smiles": "COC(=O)N(C(=O)N1CO[C@@]2(C(=O)OC)Cc3cc(Cl)ccc3C2=N1)c1ccc(OC(F)(F)F)cc1", "outcome": "inactive"},
      {"smiles": "CC1(C)CON(Cc2ccccc2Cl)C1=O", "outcome": "inactive"},
      {"smiles": "Cn1c(-c2ccccc2)cc(-c2ccccc2)[n+]1C", "outcome": "inactive"},
      {"smiles": "COC(=O)NC(=S)Nc1ccccc1NC(=S)NC(=O)OC", "outcome": "inactive"},
      {"smiles": "N#CN=C1SCCN1Cc1ccc(Cl)nc1", "outcome": "inactive"},
      {"smiles": "CS(=O)(=O)c1cc(C(F)(F)F)ccc1C(=O)c1cnoc1C1CC1", "outcome": "inactive"},
      {"smiles": "COP(=S)(OC)SCn1nnc2ccccc2c1=O", "outcome": "inactive"},
      {"smiles": "CCSC(=O)N1CCCCCC1", "outcome": "inactive"},
      {"smiles": "O=C(O)c1c(Cl)ccc2cc(Cl)cnc12", "outcome": "inactive"},
      {"smiles": "CCCCOCN(C(=O)CCl)c1c(CC)cccc1CC", "AC50": "30.7 µM (active)"},
      {"smiles": "CC(C)N1C(=O)c2ccccc2NS1(=O)=O", "outcome": "inactive"},
      {"smiles": "CCCCC(O)(Cn1cncn1)c1ccc(Cl)cc1Cl", "note": "(stereo unspecified)", "outcome": "inactive"},
      {"smiles": "COCC(C)N(C(=O)CCl)c1c(C)csc1C", "note": "(stereo unspecified)", "outcome": "inactive"},
      {"smiles": "CC1(C)C(C=C(Cl)Cl)C1C(=O)OC(C#N)c1cccc(Oc2ccccc2)c1", "note": "(stereo unspecified)", "outcome": "inactive"},
      {"smiles": "CCOP(=S)(OCC)Oc1nc(Cl)n(C(C)C)n1", "outcome": "inactive"},
      {"smiles": "COP(=O)(OC)O/C(C)=C/C(=O)N(C)C", "outcome": "inactive"},
      {"smiles": "CCN(CC)c1nc(C)cc(OP(=S)(OC)OC)n1", "outcome": "inactive"},
      {"smiles": "Cc1cc(C)nc(Nc2ccccc2)n1", "outcome": "inactive"}
    ]}
  ]
}
